The record followed here is the supplement of paper PMC13094657.

± gives the standard deviation of the averaged measurements.

Assay [1] relates to MDA-MB-231. Briefly: cell viability relative to vehicle unstimulated control (fraction); higher = more viable cells. The following applies: pre-treatment time: 18 h then 24 h IFNg/TNF.
Assay [2] has as its system MDA-MB-231. Description: kynurenine production, fold change vs DMSO IFNg/TNF control; higher = more kynurenine produced (less inhibition). Particulars: pre-treatment time: 18 h then 24 h IFNg/TNF. Summed up: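 Fold change over cytokine-stimulated vehicle wells on the same plate is the measure used for kynurenine production, averaged across duplicate plates in the first screening round. MDA-MB-231 cells, seeded 24 h beforehand at 7 × 10^4/well in 96-well plates, were pre-treated 18 h with each natural product in 0.1% DMSO and stimulated 24 h at 37°C with IFNγ (1 U/ml) and TNF (6.25 ng/ml). Supernatants were read at 492 nm following trichloroacetic acid and p-dimethylaminobenzaldehyde treatment, against 0–100 μM standards.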
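For cell viability relative to vehicle unstimulated control in this document: viability of the cells left after supernatant collection, read with Deep Blue dye added for 4 h, as absorbance at 570 nm minus 600 nm.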

On to `CC1(C)CCC2(CO)C(=C3C=CC4C5(C)CCC(OC6OC(COC7OC(CO)C(O)C(O)C7O)C(OC7OC(CO)C(O)C(O)C7O)C(O)C6O)CC5C(C)(CO)CC4(C)C3(C)CC2O)C1` (stereo unspecified) [Clinodiside A] (compound dose: 10 uM), for which the cell viability in assay [1] amounted to 0.918 ± 0.029. In addition, the kynurenine production in assay [2] came out at 1.03 ± 0.2.
With `C[C@@H]1O[C@@H](O[C@H]2[C@H](OC(=O)[C@]34CCC(C)(C)C[C@H]3C3=CC[C@@H]5[C@@]6(C)C[C@H](O)[C@H](O[C@@H]7O[C@H](CO)[C@@H](O)[C@H](O[C@@H]8O[C@H](CO)[C@@H](O)[C@H](O)[C@H]8O)[C@H]7O)C(CO)(CO)[C@@H]6CC[C@@]5(C)[C@]3(C)C[C@H]4O)OC[C@H](O)[C@@H]2O)[C@H](O)[C@H](O)[C@H]1O[C@@H]1OC[C@@H](O)[C@H](O[C@@H]2OC[C@](O)(CO)[C@H]2O)[C@H]1O` [Platycodin D2] (compound dose: 10 uM), the cell viability in assay [1] came out at 0.7561 ± 0.0061. Further, in assay [2], the kynurenine production came to 0.301 ± 0.043.
Regarding `CC(CCC(OC1OC(CO)C(O)C(O)C1OC1OC(CO)C(O)C(O)C1O)C(C)(C)O)C1CCC2(C)C3CC=C4C(CCC(O)C4(C)C)C3(C)C(O)CC12C` (stereo unspecified) [Mogroside II-A] (compound dose: 10 uM), in assay [1], the cell viability is 1.05 ± 0.069. In addition, the kynurenine production in assay [2] was 0.693 ± 0.08.
Turning to `C=C(C)[C@H]1CC=C(C)CC1` [(r)-(+)-limonene] (compound dose: 10 uM), the cell viability in assay [1] is 0.986 ± 0.032. For the same compound, the kynurenine production in assay [2] came out at 0.907 ± 0.04.
As to `C=C(C)[C@@H]1CC[C@]2(C(=O)O)CC[C@]3(C)[C@H](CC[C@@H]4[C@@]5(C)CC[C@H](O)C(C)(C)[C@@H]5CC[C@]43C)[C@@H]12` [Betulinic acid] (compound dose: 10 uM), the cell viability in assay [1] was determined as 0.993 ± 0.044. Further, the kynurenine production in assay [2] worked out at 0.949 ± 0.051.
With `CC12CCC(CC1=O)C2(C)C` (stereo not drawn) [(+)-Camphor] (compound dose: 10 uM), the cell viability in assay [1] was 1 ± 0.016. Besides, the kynurenine production in assay [2] turned out to be 0.98 ± 0.25.
As to `COc1ccc([C@H]2OC[C@H]3[C@@H]2CO[C@H]3c2ccc(O[C@@H]3O[C@H](CO)[C@@H](O)[C@H](O)[C@H]3O)c(OC)c2)cc1OC` [Phillyrin] (compound dose: 10 uM), in assay [1], the cell viability was determined as 0.978 ± 0.024. In addition, in assay [2], the kynurenine production is 0.866 ± 0.16.
Take `C[C@H]1COC2=C1C(=O)C(=O)c1c2ccc2c1CCCC2(C)C` [Cryptotanshinone] (compound dose: 10 uM): the cell viability in assay [1] worked out at 0.885 ± 0.048. For the same compound, in assay [2], the kynurenine production worked out at 0.3818 ± 0.0038.
In the case of `CC(C)=CCC[C@](C)(O[C@@H]1O[C@H](CO[C@@H]2OC[C@H](O)[C@H](O)[C@H]2O)[C@@H](O)[C@H](O)[C@H]1O)[C@H]1CC[C@]2(C)[C@@H]1[C@H](O)C[C@@H]1[C@@]3(C)CC[C@H](O[C@@H]4O[C@H](CO)[C@@H](O)[C@H](O)[C@H]4O[C@@H]4O[C@H](CO)[C@@H](O)[C@H](O)[C@H]4O)C(C)(C)[C@@H]3CC[C@]12C` [Ginsenoside Rb2] (compound dose: 10 uM), the cell viability in assay [1] turned out to be 0.968 ± 0.04. The kynurenine production in assay [2] stood at 0.88 ± 0.14.
As to `CC(C)(O)[C@H]1CC[C@@](C)([C@H]2CC[C@]3(C)[C@@H]2[C@H](O)C[C@@H]2[C@@]4(C)CC[C@H](O)C(C)(C)[C@@H]4[C@@H](O[C@@H]4O[C@H](CO)[C@@H](O)[C@H](O)[C@H]4O)C[C@]23C)O1` [Pseudoginsenoside RT5] (compound dose: 10 uM), the cell viability in assay [1] was found to be 0.987 ± 0.016. Further, in assay [2], the kynurenine production is 0.865 ± 0.21.
Regarding `C=C(C)[C@@H]1CC=C(C)C(=O)C1` [L(-)-carvone] (compound dose: 10 uM), the cell viability in assay [1] is 0.965 ± 0.069. Further, in assay [2], the kynurenine production turned out to be 0.974 ± 0.049.
As to `O=C1O[C@H]2[C@@H]3OC(=O)c4cc(O)c(O)c(O)c4-c4c(O)c(O)c5oc(=O)c6c(c(O)c(O)c7oc(=O)c4c5c76)-c4c(cc(O)c(O)c4O)C(=O)OC[C@H]3OC(O)[C@@H]2OC(=O)c2cc(O)c(O)c(O)c2-c2c1cc(O)c(O)c2O` (mixture of isomers) [Punicalagin] (compound dose: 10 uM), the cell viability in assay [1] stood at 1.001 ± 0.0011. The kynurenine production in assay [2] is 0.1 ± 0.0087.
Take `CC(C)=CCC[C@](C)(O[C@@H]1O[C@H](CO)[C@@H](O)[C@H](O)[C@H]1O)[C@H]1CC[C@]2(C)[C@@H]1[C@H](O)C[C@@H]1[C@@]3(C)CC[C@H](O)C(C)(C)[C@@H]3[C@@H](O[C@@H]3O[C@H](CO)[C@@H](O)[C@H](O)[C@H]3O)C[C@]12C` [Ginsenoside Rg1] (compound dose: 10 uM): the cell viability in assay [1] was 0.975 ± 0.025. In addition, the kynurenine production in assay [2] is 0.782 ± 0.22.
Turning to `CC1(C)[C@@H](O)CC[C@]2(C)[C@H]3C(=O)C=C4[C@H]5C[C@@](C)(C(=O)O)CC[C@]5(C)CC[C@@]4(C)[C@]3(C)CC[C@@H]12` [18α-Glycyrrhetinic acid] (compound dose: 10 uM), the cell viability in assay [1] was found to be 1.06 ± 0.11. The kynurenine production in assay [2] came to 0.943 ± 0.14.
Take `CCCCCCCCCC(=O)O[C@@H]1[C@@H](C)[C@@]2(O)[C@@H](C=C(COC(=O)Cc3ccc(O)c(OC)c3)C[C@]3(O)C(=O)C(C)=C[C@@H]23)[C@@H]2C(C)(C)[C@]12OC(=O)CCCCCCCCC` [Phorbol 12,13-didecanoate 20-homovanillate] (compound dose: 10 uM): the cell viability in assay [1] was 1 ± 0.024. Also, in assay [2], the kynurenine production came out at 0.74 ± 0.024.
`CN1CCC[C@H]1c1cccnc1` [(-)-nicotine] (compound dose: 10 uM): the cell viability in assay [1] amounted to 0.978 ± 0.08. Moreover, the kynurenine production in assay [2] came to 1.04 ± 0.11.
In the case of `O=C(/C=C/c1ccc(O)c(O)c1)O[C@H](Cc1ccc(O)c(O)c1)C(=O)O` [Rosmarinic acid] (compound dose: 10 uM), the cell viability in assay [1] turned out to be 1.11 ± 0.14. In assay [2], the kynurenine production was determined as 0.908 ± 0.18.
For `CC1=CC[C@@H](C(C)(C)O)CC1` [α terpineol (mixed)] (compound dose: 10 uM), in that order: 0.977 ± 0.065 and 0.876 ± 0.082.
As for `C/C=C(/C)C(=O)O[C@H]1C(C)=C[C@]23C(=O)[C@@H](C=C(COC(C)=O)[C@@H](O)[C@]12O)[C@H]1[C@@H](C[C@H]3C)C1(C)C` [20-O-Acetylingenol-3-angelate] (compound dose: 10 uM), the cell viability in assay [1] was 1.1 ± 0.091. For the same compound, in assay [2], the kynurenine production worked out at 0.874 ± 0.053.
For `C[C@@H]1CC[C@]2(C(=O)O)CC[C@]3(C)C(=CC[C@@H]4[C@@]5(C)C[C@@H](O)[C@@H](O)C(C)(C)[C@@H]5CC[C@]43C)[C@@H]2[C@]1(C)O` [Euscaphic acid] (compound dose: 10 uM), in assay [1], the cell viability worked out at 0.933 ± 0.02. The kynurenine production in assay [2] was 0.804 ± 0.15.
For the compound `CC1(C)CC[C@]2(C(=O)O)[C@H](O)C[C@]3(C)C(=CC[C@@H]4[C@@]5(C)CC[C@H](O)[C@@](C)(C=O)[C@@H]5CC[C@]43C)[C@@H]2C1` [Quillaic acid] (compound dose: 10 uM), in assay [1], the cell viability turned out to be 1.01 ± 0.015. The kynurenine production in assay [2] worked out at 1.11 ± 0.018.
The like results for `C[C@@H]1CC[C@]2(C(=O)O[C@@H]3O[C@H](CO)[C@@H](O)[C@H](O)[C@H]3O)CC[C@]3(C)C(=CC[C@@H]4[C@@]5(C)CC[C@H](O)[C@@](C)(CO)[C@@H]5CC[C@]43C)[C@@H]2[C@]1(C)O` [Pedunculoside] (compound dose: 10 uM) were, in that order, 0.967 ± 0.074 and 1 ± 0.29.
As for `CC(C)=CCC[C@@](C)(O)[C@H]1CC[C@]2(C)[C@@H]1[C@H](O)C[C@@H]1[C@@]3(C)C[C@@H](O)[C@H](O[C@@H]4O[C@H](CO)[C@@H](O)[C@H](O)[C@H]4O[C@@H]4O[C@H](CO)[C@@H](O)[C@H](O)[C@H]4O)C(C)(C)[C@@H]3CC[C@]12C` [Gypenoside LI] (compound dose: 10 uM), the cell viability in assay [1] stood at 0.936 ± 0.084. Moreover, the kynurenine production in assay [2] is 0.724 ± 0.1.
Consider `C[C@H]1[C@@H](O)O[C@@H]2O[C@@]3(C)CC[C@H]4[C@H](C)CC[C@@H]1[C@@]24OO3` [Dihydroartemisinin] (compound dose: 10 uM), for which the cell viability in assay [1] was determined as 0.978 ± 0.069. Also, the kynurenine production in assay [2] came out at 0.688 ± 0.12.
Turning to `COc1ccc(SC)cc1` [4-methoxythioanisole] (compound dose: 10 uM), the cell viability in assay [1] is 0.965 ± 0.057. For the same compound, in assay [2], the kynurenine production came out at 0.973 ± 0.12.
As for `C=C(C(=O)O)[C@@H]1CC[C@@H](C)[C@@H]2CCC(C)=C[C@@H]21` [Artemisic acid] (compound dose: 10 uM), the cell viability in assay [1] was found to be 0.828 ± 0.3. For the same compound, the kynurenine production in assay [2] was found to be 0.594 ± 0.14.
For `C[C@@H]1CC[C@]2(C(=O)O[C@@H]3O[C@H](CO)[C@@H](O)[C@H](O)[C@H]3O)CC[C@]3(C)C(=CC[C@@H]4[C@@]5(C)C[C@@H](O)[C@H](O)C(C)(C)[C@@H]5CC[C@]43C)[C@@H]2[C@]1(C)O` [Rosamultin] (compound dose: 10 uM), in that order: 1 ± 0.077 and 1.09 ± 0.26.
`CC(CC(=O)C[C@](C)(O)[C@H]1CC(=O)[C@@]2(C)C3=C(C(=O)C[C@]12C)[C@@]1(C)CCC(=O)C(C)(C)[C@@H]1C[C@@H]3O)C(=O)O` (stereo partly specified) [Ganoderic acid N] (compound dose: 10 uM): in assay [1], the cell viability is 1.03 ± 0.053. In addition, the kynurenine production in assay [2] was 0.857 ± 0.12.
As to `C[C@H]1[C@H](C)CC[C@]2(C(=O)O[C@@H]3O[C@H](CO[C@@H]4O[C@H](CO)[C@@H](O[C@@H]5O[C@H](C)[C@H](O)[C@@H](O)[C@H]5O)[C@H](O)[C@H]4O)[C@@H](O)[C@H](O)[C@H]3O)CC[C@]3(C)C(=CC[C@@H]4[C@@]5(C)C[C@@H](O)[C@H](O)[C@@](C)(CO)[C@@H]5CC[C@]43C)[C@H]12` [Asiaticoside] (compound dose: 10 uM), the cell viability in assay [1] was found to be 0.831 ± 0.1. Besides, the kynurenine production in assay [2] is 0.85 ± 0.17.
Turning to `CC(C)=CCC[C@](C)(O[C@@H]1O[C@H](CO)[C@@H](O)[C@H](O)[C@H]1O)[C@H]1CC[C@]2(C)[C@@H]1[C@H](O)C[C@@H]1[C@@]3(C)CC[C@H](O)C(C)(C)[C@@H]3CC[C@]12C` [Ginsenoside C-K] (compound dose: 10 uM), in assay [1], the cell viability worked out at 0.969 ± 0.016. In addition, in assay [2], the kynurenine production came to 0.912 ± 0.14.
For the compound `CCCCC/C=C\C=C\C(=O)O[C@H]1C(C)=C[C@]23C(=O)[C@@H](C=C(CO)[C@@H](O)[C@]12O)[C@H]1[C@@H](C[C@H]3C)C1(C)C` [3-O-(2'E,4'ZDecadienoyl) ingenol] (compound dose: 10 uM), in assay [1], the cell viability was found to be 1 ± 0.09. In addition, in assay [2], the kynurenine production was 1.022 ± 0.0084.
For `CC(=O)O[C@]12CCC(C(=O)O)=CC[C@]13CC[C@H]2[C@@](C)(/C=C/C=C(\C)C(=O)O)OC3=O` [Pseudolaric Acid C2] (compound dose: 10 uM), the cell viability in assay [1] amounted to 1.017 ± 0.0098. Moreover, the kynurenine production in assay [2] was 0.728 ± 0.017.
For `C=C[C@]1(C)C[C@@H](OC(=O)CO)[C@]2(C)[C@H](C)CC[C@]3(CCC(=O)[C@@H]32)[C@@H](C)[C@@H]1O` [Pleuromutilin] (compound dose: 10 uM), the cell viability in assay [1] was determined as 1.01 ± 0.057. Also, the kynurenine production in assay [2] was 0.861 ± 0.094.
